From PubChem BioAssay (NCATS) come the findings set out here.

The experiment can be described thus: qHTS Assay for Lipid Storage Modulators (AID 1519). As to activity change, negative = inhibition: % is scaled to controls: 0 for no effect and ±100 for the full control effect. The conditions noted are these: Drosophila S3 cells, BODIPY lipid droplet/cell ratio, laser cytometry, cells loaded with oleic acid. From the text:
NIH Molecular Libraries Probe Production Centers Network [MLPCN]
NIH Chemical Genomics Center [NCGC]
Assay Submitter (PI): Beller, Mathias; Max-Planck-Institut fur Biophysikalische Chemie
NCGC Assay Overview: Storing lipids as a reservoir for energy or the anabolism of elementary metabolites is a common feature of probably all cells and is conserved from bacteria to humans. The universal cellular lipid storage organelle is the so-called lipid storage droplet (LD). Although ubiquitous, LDs share a simple structure composed of a hydrophobic core that harbors the storage lipids, which is shielded by a droplet-specific phospholipid monolayer to which proteins are attached. The current model of LD biogenesis involves an incorporation of the lipid core into the membrane leaflets of the endoplasmic reticulum (ER) followed by a subsequent budding-like maturation of a LD, which ultimately pinches off. Once released, LD volume can increase by localized lipogenesis or fusion of existing droplets. Storage lipids are re-mobilized enzymatically by lipase activity. Lipase regulation in the adipocyte is heavily studied and involves multiple components including catecholamine signaling, the LD-associated proteins Perilipin and comparative gene identification-58 (CGI-58) and at least two lipases named hormone sensitive lipase (HSL) and adipocyte triglyceride lipase (ATGL). LD regulation outside of the adipocyte is poorly understood and only few components are known. However, there is an urgent need to learn more about ectopic fat depots as mislocalized storage of lipids, for example in the liver or muscle, is an eminent health problem associated with insulin resistance or the metabolic syndrome. We developed a laser-scanning cytometer assay to enable 1,536-well screening and combined the results of the small molecules screen with an RNAi database based on lipid storage.
NCGC Assay Protocol Summary:
We dispensed 4 uL of cells at 1.25 x 10^6 cells/mL into LoBase Aurora COC 1,536-well plates (black walled, clear bottom) with a bottle-valve solenoid-based dispenser (Aurora) to obtain 5,000 cells/well. Triacsin C (Sigma-Aldrich T-4540), an inhibitor of long-chain fatty acyl CoA synthetase that blocks synthesis of triglycerides, was used as a positive control for lipid under-storage. A total of 23 nL of compound solution of different concentrations were transferred to the assay plates using a Kalypsys pin tool equipped with a 1,536-pin array containing 10-nL slotted pins (FP1S10, 0.457-mm diameter, 50.8 mm long; V&P Scientific). One microliter of oleic acid (400 uM) was added, and the plate was lidded with stainless steel rubber gasket lined lids containing pinholes. […] Fluorescence was detected by excitation of the fluorophores with a 488-nm laser on an Acumen Explorer (TTP Lab Tech). The total intensity in channel 1 (500-530 nm) reflected lipid droplet accumulation. […] The ratio of the total intensity in PMT channel 1 over total intensity of channel 3 was also calculated. Percent activity was computed relative to an internal control (100% inhibited lipid droplet deposition due to the presence of 20 uM Triacsin C), which was added to 32 wells/plate.

Where [1] appears, read: measured here: cell count channel max response.
Where [2] appears, read: measured here: lipid channel max response.

Records with an inconclusive call do not appear. The source made the active and inactive calls. Calls follow the shape of the full dose curve.

As for `NCCC(=O)NCCc1cnc[nH]1`, the activity change, negative = inhibition (at 25.7 µM (top of the series)) was 1.3% (inactive). The max response is, setting by setting: under setting [1], 9.26%; under setting [2], 15.5%.
As to `COc1ccc(-n2c(=O)cnc3cnc(N4CCN(C)CC4)nc32)cc1`, under “at 57.5 µM (top of the series)”, the activity change, negative = inhibition is 2.82% (inactive). For the same molecule, the max response under setting [1] worked out at 18.4% and the max response under setting [2] was determined as 19.5%.
For the molecule `COc1ncc2nc(-c3cccs3)c(=O)n(CCc3ccccc3)c2n1`, the activity change, negative = inhibition (at 57.5 µM (top of the series)) is 2.39% (inactive). For the same molecule, the max response is -3.52% under setting [1] and -2.93% under setting [2].
Taken in the same sequence, the figures for `N=C1Sc2ccccc2C2=NCCCN12` were -3.51% (inactive), -6.86% and -8.77%.
The matching figures for `CN1CCN(c2ncc3nc(-c4cccs4)c(=O)n(CCC#N)c3n2)CC1`: 0.733% (inactive), 11.3% and 9.27%.
The matching figures for `CN(C)C(=O)c1ccc(-c2ccc3ncnc(N4CCC(C(=O)O)CC4)c3c2)cc1`: 3.56% (inactive), 20.3% and 23.2%.
For `O=c1c(-c2cccs2)nc2cncnc2n1Cc1ccccc1`, where the note is “at 57.5 µM (top of the series)”, the activity change, negative = inhibition is 1.03% (inactive). Further, the max response reads like this: under setting [1], 22.1%; under setting [2], 21.4%.
The matching figures for `O=c1cnc2cnc(Nc3ccccc3)nc2n1Cc1cccs1`: 1.01% (inactive), 12.8% and 12.5%.
On to `COCC(=O)N1CCC[C@@]2(CCN(Cc3ccccc3)C2)C1`, for which, where the note is “at 57.5 µM (top of the series)”, the activity change, negative = inhibition is 4% (inactive). Besides, the max response runs as follows: under setting [1], 6.62%; under setting [2], 13.4%.
Turning to `O=c1c(-c2cccs2)nc2cnc(N3CCOCC3)nc2n1Cc1ccc(F)cc1`, the activity change, negative = inhibition (at 57.5 µM (top of the series)) was -2.08% (inactive). The max response was determined as 18.9% under setting [1] and 13.5% under setting [2].
Taken in the same sequence, the figures for `COCCNc1cc(-c2ccccc2CN(C)C)ncn1` were 4.45% (inactive), 21.8% and 24.8%.
The matching figures for `COc1ccccc1-c1nccc(-n2ccnc2)n1`: 10.5% (inactive), 15.1% and 27.4%.
Take `COc1ccc(C(=O)N2CCC3(CC2)CN(C(=O)Nc2ccccc2)C3)cc1`: the activity change, negative = inhibition (at 57.5 µM (top of the series)) is 5.49% (inactive). Besides, the max response runs as follows: under setting [1], 8.4%; under setting [2], 17.6%.
The matching figures for `Clc1ccccc1-c1nccc(NCc2cccs2)n1`: 7.3% (inactive), 8.1% and 18.5%.
